{"source": "PubChem BioAssay AID588342", "about": "(National Center for Advancing Translational Sciences (NCATS), 2011)", "note": "The campaign covered roughly 360,000 compounds. About 25,000 (6.9%) were called active. Not shown: some 9% with an inconclusive outcome. The sample holds actives, similar compounds and a random draw of the others, so the mix is not that of the screen. A number with no mark means an inactive call. Calls come from the whole dose curve; as a rule, active = well fitted inhibition curve with a large enough effect; inconclusive = small, poorly fitted or top-dose-only effect; inactive = flat fitted curve, though single readings scatter.", "data": [{"target": "Luciferin 4-monooxygenase (Photinus pyralis) (UniProt P08659)", "sequence (P08659 whole entry, looked up)": "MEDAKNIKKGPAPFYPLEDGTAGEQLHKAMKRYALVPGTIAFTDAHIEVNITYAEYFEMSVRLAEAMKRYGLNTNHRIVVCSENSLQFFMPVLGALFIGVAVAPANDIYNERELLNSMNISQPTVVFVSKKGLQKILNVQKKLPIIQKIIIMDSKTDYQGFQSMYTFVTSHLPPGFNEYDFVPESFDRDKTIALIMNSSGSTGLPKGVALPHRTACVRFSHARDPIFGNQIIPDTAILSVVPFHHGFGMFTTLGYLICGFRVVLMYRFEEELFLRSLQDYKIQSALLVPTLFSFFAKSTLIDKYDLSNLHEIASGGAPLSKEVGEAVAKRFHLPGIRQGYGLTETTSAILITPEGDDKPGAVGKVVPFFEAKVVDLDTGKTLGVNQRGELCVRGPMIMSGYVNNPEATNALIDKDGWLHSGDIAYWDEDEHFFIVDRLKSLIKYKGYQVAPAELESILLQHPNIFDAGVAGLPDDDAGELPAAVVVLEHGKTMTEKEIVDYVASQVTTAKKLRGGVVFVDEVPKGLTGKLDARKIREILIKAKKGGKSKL", "experiment": "qHTS profiling assay for firefly luciferase inhibitor/activator using purifed enzyme and Km concentrations of substrates (counterscreen for miR-21 project); note: nearly all actives have a fitted effect of over 55% in size;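 for activity change, negative = inhibition: plate controls were vehicle for no effect and reference inhibitor for full effect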", "conditions": "purified FLuc, luminescence inhibition; series mostly up to 57.5 µM; activity change, negative = inhibition: at the top concentration", "excerpt": "MLPCN Grant: 1 R21 NS059478-01 (miR-21 grant) Assay Provider: NCGC NCGC Assay Overview: Firefly (Photinus pyralis) luciferase is one of the most commonly used transcriptional reporters for a number of reasons. It is considered one of the more dynamically responsive reporters -that is, responsive to changes in reporter transcription - as it requires no post-translational modifications and is enzymatically active directly after protein synthesis (Wood, 1998). Additionally, the half-life of the luciferase protein is short relative to other reporter-gene products (Wood, 1995). Whereas reporters with long half-lives potentially allow for increased signal due to accumulation of reporter-gene product, once accumulated in the cell, dynamic changes in reporter-gene expression may be difficult to detect(Fan and Wood, 2007; Almond et al., 2004). It has been shown that wild-type P. pyralis luciferase has a half-life of approximately […] hours in mammalian cells (Thompson et al., 1991). Firefly luciferase reporter-gene assays are also generally considered one of the most sensitive assay types (Wood, 1995; Wood, 1998). Although light produced in a bioluminescence reaction is of lower intensity than that produced during fluorescence emission, this is offset by little to no background light inherent to luminescent assays. Thus the luciferase reporter can be expressed at much lower levels than fluorescent proteins while still providing robust signal. # However, it was initially observed, in 1991, by Thompson et al., that compounds that resemble the substrates of firefly luciferase (FLuc) can act as competitive inhibitors of the enzyme, and that these compounds, upon interaction with luciferase in the cell, can actually stabilize the protein and increase its half-life. Accumulated intracellular FLuc protein can be measured as an increase in luminescence signal, upon addition of detection reagents (which contain high concentrations of FLuc substrates) commonly used in high-throughput screening. In cell-based reporter gene assays that use FLuc as the reporter gene to quantitate the potential influence of a given compound against the target biology, this apparent increase in luminescence can mistakenly be interpreted as identification of a compound that is active against the target of interest. This is the case for the miR-21 FLuc reporter gene assay used to identify inhibitors of the miR-21 pathway (PubChem AID 2289) - compounds of interest will inhibit miR-21 biogenesis/expression or activity, and are identified by causing an increase in luminescence, due to increased FLuc translation. However, FLuc inhibitory compounds that stabilize the FLuc protein will give an identical read-out, making it difficult to distinguish compounds that are active against the target from those active against FLuc. Previous profiling work to determine the prevalence of compounds that affect FLuc enzymatic activity (PubChem AID 411) identified that ~3% of the MLSMR library (then at ~72K) inhibited FLuc. […] Since the MLSMR had grown to ~350K compounds, and since it was expected that a significant percentage of compounds found active in the miR-21 FLuc assay would be FLuc inhibitors, the library was screened for activity against FLuc using a biochemical assay of purified FLuc and KM concentrations of FLuc substrates (D-luciferin and ATP).\nNCGC Assay Protocol Summary: Reagents: 50mM Tris acetate, pH 7.5; 10mM Mg acetate; 10uM D-luciferin (Sigma #L9504); 10uM ATP; 0.01% Tween-20; 0.05% BSA; 10nM P. pyralis luciferase (Sigma #L9506) Control compounds used were two known firefly luciferase inhibitors (compounds (2) and (5) in Auld et al., 2010), and DMSO. […]", "units": {"activity change, negative = inhibition": "%"}, "values": [{"smiles": "CCCOc1cccc(C(=O)NCCCNC(=O)c2cccnc2)c1", "activity change, negative = inhibition": 3.75}, {"smiles": "Nc1ccc(C(=O)NCc2ccccc2)cc1", "activity change, negative = inhibition": -5.23}, {"smiles": "CCOC(=O)c1sc(NC(=O)C(CC)Sc2nccn2C)nc1C", "note": "(stereo not drawn)", "activity change, negative = inhibition": 4.46}, {"smiles": "CCOC(=O)C1CN(S(=O)(=O)c2ccc(F)cc2)C1", "activity change, negative = inhibition": -0.508}, {"smiles": "CCN(CC)S(=O)(=O)c1ccc(Cl)c(C(=O)NCCN2CCOCC2)c1", "activity change, negative = inhibition": -0.0874}, {"smiles": "Cc1c(C(=O)N2CCCC2)oc2c1-c1nn(CC(=O)NCc3ccc(OC(C)C)cc3)cc1CC2", "activity change, negative = inhibition": -13.6}, {"smiles": "O=C(NCC(c1cccs1)N1CCOCC1)c1cc(-c2ccccn2)nc2ccccc12", "note": "(stereo not drawn)", "activity change, negative = inhibition": -10.4}, {"smiles": "Cc1cccc(C)c1NC(=O)COC(=O)c1ccccc1O", "activity change, negative = inhibition": -0.453}, {"smiles": "COc1cccc(C(=O)Nc2cc3c(cc2Br)OCCCO3)c1", "Potency": "4.78 µM (active)"}, {"smiles": "CCNc1nc(-c2cc3ccccc3o2)cs1", "Potency": "0.601 µM (active)"}, {"smiles": "CC(=O)Nc1ccc(NC(=O)CCCc2nc(-c3ccc(C(C)(C)C)cc3)no2)cc1", "Potency": "2.69 µM (active)"}, {"smiles": "O.O.O.O=S(=O)([O-])OC[C@H]1O[C@@H](O[C@]2(COS(=O)(=O)[O-])O[C@H](OS(=O)(=O)[O-])[C@@H](OS(=O)(=O)[O-])[C@@H]2OS(=O)(=O)[O-])[C@H](OS(=O)(=O)[O-])[C@@H](OS(=O)(=O)[O-])[C@@H]1OS(=O)(=O)[O-].[Al]", "activity change, negative = inhibition": 3.26}, {"smiles": "CCOC(=O)C1CCCN(C(=O)/C=C/c2ccc(OC)cc2)C1", "note": "(stereo not drawn)", "activity change, negative = inhibition": -18.1}, {"smiles": "CN1CCC(=NNC(=O)c2ccc(N(Cc3ccc(Cl)cc3)S(C)(=O)=O)cc2)CC1", "activity change, negative = inhibition": -2.34}, {"smiles": "Cc1ccc(C)c(S(=O)(=O)n2nc(C)c(S(=O)(=O)N3CCC(C)CC3)c2C)c1", "activity change, negative = inhibition": -16.4}, {"smiles": "Cc1cccc(COc2ccccc2/C=N/Nc2ccc([N+](=O)[O-])cc2)c1", "activity change, negative = inhibition": -1.93}, {"smiles": "CC1C/C(=N/NC(=O)c2cccs2)CC(C)(C)C1", "note": "(stereo not drawn)", "activity change, negative = inhibition": -1.71}, {"smiles": "Cc1nn(-c2ccccc2)c(CC(C)(C)C(=O)O)c1C(=O)O", "activity change, negative = inhibition": -1.1}, {"smiles": "O=C(CN1CCc2ccccc2C1)Nc1cccc(S(=O)(=O)N2CCOCC2)c1", "activity change, negative = inhibition": 0.0865}, {"smiles": "Cn1c(-c2ccco2)nc2cc3ccccc3cc21", "Potency": "0.12 µM (active)"}, {"smiles": "CC(C)CCC(C)NC(=O)c1ccc2nccnc2c1", "note": "(stereo not drawn)", "activity change, negative = inhibition": -15}, {"smiles": "c1ccc(-n2ncc3c2ncn2c(C4CCCCC4)nnc32)cc1", "activity change, negative = inhibition": -19.9}, {"smiles": "CC(=C/c1ccccc1)/C=N/NC(=O)c1cc(C)oc1C", "Potency": "1.35 µM (active)"}, {"smiles": "COc1ccc2[nH]cc(/C=C(/C#N)S(=O)(=O)c3ccccc3)c2c1", "activity change, negative = inhibition": -2.16}, {"smiles": "COc1cc(NC(=O)c2ccc3c(c2)OCO3)ccc1NC(=O)c1cccs1", "Potency": "10.7 µM (active)"}, {"smiles": "COCc1nc2ccccc2n1Cc1ccccc1Br", "activity change, negative = inhibition": 1.51}, {"smiles": "COc1ccc(C2Sc3ccccc3NC3=C2C(=O)c2ccccc23)c(OC)c1OC", "note": "(stereo not drawn)", "activity change, negative = inhibition": -0.461}, {"smiles": "CCc1cccc(C)c1NC(=O)COC(=O)CC1CCCC1", "activity change, negative = inhibition": 0.287}, {"smiles": "O=C(Cn1ncc2c3ccccc3n(Cc3ccccc3)c2c1=O)NC1CCCCCC1", "Potency": "inactive"}, {"smiles": "COc1ccccc1/C=N/N1CCN(Cc2ccccc2Cl)CC1", "activity change, negative = inhibition": -1.85}, {"smiles": "Cn1c(C(=O)Nc2cccc(C(F)(F)F)c2)cc2c(=O)n3ccccc3nc21", "activity change, negative = inhibition": -8.11}, {"smiles": "Cc1ccc(-n2nc3c(c2NC(=O)c2ccc4c(c2)OCO4)CSC3)c(C)c1", "activity change, negative = inhibition": 0.872}, {"smiles": "CCc1ccccc1N1CC(c2nc3ccccc3n2CCCCOc2ccccc2)CC1=O", "note": "(stereo not drawn)", "activity change, negative = inhibition": 3.12}, {"smiles": "O=C(CNC(=O)c1cccnc1)N/N=C/c1cccnc1", "activity change, negative = inhibition": 2.58}, {"smiles": "CC(C)(C)C(=O)c1cnc(Nc2ccccc2)s1", "Potency": "6.01 µM (active)"}, {"smiles": "COc1ccccc1N1CC(O)=C(c2nc3ccccc3s2)C1=N", "activity change, negative = inhibition": -8.44}, {"smiles": "C/C(=N/Nc1nc(-c2ccccc2)c(CC(=O)O)s1)c1ccccc1", "Potency": "5.36 µM (active)"}, {"smiles": "O=C(NCCC1=CCCCC1)C1CCN(Cc2cnn(-c3ccccc3)c2-n2cccc2)CC1", "activity change, negative = inhibition": 0.886}, {"smiles": "CC(C)(C)c1ccc(NC(=O)NCc2ccco2)cc1", "Potency": "23.9 µM (active)"}, {"smiles": "COc1ccc(NC(=O)CC2COc3ccccc3O2)c(OC)c1", "note": "(stereo not drawn)", "activity change, negative = inhibition": -1.63}, {"smiles": "O=C(Cc1ccccc1)NNC(=O)C1CCN(c2ncccn2)CC1", "activity change, negative = inhibition": -1.06}, {"smiles": "CSc1ccc(CCNC(=O)CS(=O)(=O)Cc2nc(-c3ccccc3F)oc2C)cc1", "activity change, negative = inhibition": 1.16}, {"smiles": "CCC(C)N(C(=O)CSc1nnnn1-c1ccccc1OC)C1CCS(=O)(=O)C1", "note": "(stereo not drawn)", "activity change, negative = inhibition": 0.645}, {"smiles": "COc1ccc(OC)c(NC(=O)c2ccc3c(c2)CCN3S(C)(=O)=O)c1", "activity change, negative = inhibition": -2.22}, {"smiles": "Cc1nn(-c2ccccc2)c(Cl)c1/C=C/C(=O)c1ccc(O)cc1", "Potency": "12 µM (active)"}, {"smiles": "Cc1cc(N)n2nc(-c3ccc(C(C)(C)C)cc3)cc2n1", "Potency": "0.601 µM (active)"}, {"smiles": "COc1cc(C(=O)Nc2ccc(-n3c(C)nc4ccccc4c3=O)cc2)cc(OC)c1OC", "activity change, negative = inhibition": -0.586}, {"smiles": "CC(CCCc1ccccc1)NC(=O)c1nn(-c2ccc(Cl)cc2)nc1CO", "note": "(stereo not drawn)", "activity change, negative = inhibition": 1.51}, {"smiles": "COc1ccccc1CNC(=O)Cn1nc(C)c2nn(-c3ccc(Cl)cc3)c(C)c2c1=O", "activity change, negative = inhibition": -10.1}, {"smiles": "Cc1cc2c(=O)n(CC(=O)NCC(=O)Nc3ccc(C(C)C)cc3)cnc2s1", "activity change, negative = inhibition": 0.706}, {"smiles": "CCn1c2ccccc2c2cc(NC(=O)Nc3ccc([N+](=O)[O-])cc3C)ccc21", "activity change, negative = inhibition": -3.84}, {"smiles": "CCNC(=O)c1cc2n(n1)CCCN(Cc1ccc(C)cc1)C2=O", "activity change, negative = inhibition": -0.387}, {"smiles": "O=P(O)(CN1CCCCC1)CN1CCCCC1", "activity change, negative = inhibition": 3.43}]}]}
